The entries come from a sample that favours hits as a whole.
B2AR arrestin ag = ADRB2 beta-arrestin recruitment | HTLA Tango cells, beta-arrestin recruitment, luciferase luminescence, 18 h | Potency, µM (highest dose often 46.1 µM), hits mostly activators | 44,000 tested, under 10 active | AID 1347077
Target sequence (P07550 whole entry, looked up): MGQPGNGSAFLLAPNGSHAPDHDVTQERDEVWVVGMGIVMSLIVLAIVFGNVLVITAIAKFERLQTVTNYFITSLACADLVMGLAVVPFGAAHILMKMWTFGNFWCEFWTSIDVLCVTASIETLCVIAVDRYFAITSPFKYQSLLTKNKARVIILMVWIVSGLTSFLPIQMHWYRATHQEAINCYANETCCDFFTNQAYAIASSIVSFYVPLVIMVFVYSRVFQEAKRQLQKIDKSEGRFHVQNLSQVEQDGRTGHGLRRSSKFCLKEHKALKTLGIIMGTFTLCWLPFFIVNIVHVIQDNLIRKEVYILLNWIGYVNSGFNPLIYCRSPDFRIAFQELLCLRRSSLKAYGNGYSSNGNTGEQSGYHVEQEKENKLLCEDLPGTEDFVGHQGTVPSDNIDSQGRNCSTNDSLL
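Tango cells expressing recombinant beta2-AR and beta-arrestin were treated with compounds (up to 46 microM titration) in DMEM with 1% FBS for 18 hr at 37 degrees C. Beta-arrestin recruitment drove tTA-dependent luciferase, read by luminescence; curves were fitted and classed.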
HTT-AS promoter = activators of huntingtin-antisense promoter activity; HEK293 HTT-AS promoter firefly luciferase reporter, 24 h; response scale: percent change from vehicle, -100% = no light; Potency, µM (doses to about 57.5 µM), hits mostly activators; 48,000 compounds, 0.24% hits; AID 1508624; also: nearly all actives have a fitted effect of over 55% in size
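HEK293 luciferase promoter-reporter cells (2,500/well) plated 24 h, then compounds added at up to 57.5 uM final for 24 h at 37 °C. Firefly luminescence by Dual-Glo, normalized to vehicle (0%) and zero RLU (-100%).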
TSG101-PTAP inh = TSG101-PTAP interaction inhibition, HIV-1 budding. Fluorescence polarization, FITC-PTAP peptide/Tsg101, 20 min. 44,000 tested, under 10 active. Q99816. Potency, µM (top dose mostly 115 µM), usual class: inhibitors
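Read-out is FITC fluorescence polarization. Compounds were added to Tsg101 binding domain (10 uM final), then FITC-PTAP peptide (50 nM final), 20 min at r.t. Total S+P intensity flags fluorescent compounds.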
NTMT1 inh = inhibitors of human N-terminal methyltransferase NTMT1; Q9BV86; NTMT1 MTase-Glo SAH luminescence, purified enzyme; Potency, µM (top dose mostly 114 µM), most hits filed as inhibitors; 59,000 compounds, 2.5% hits; AID 1645870; also: nearly all actives have a fitted effect of over 65% in size
Target sequence (Q9BV86 whole entry, looked up): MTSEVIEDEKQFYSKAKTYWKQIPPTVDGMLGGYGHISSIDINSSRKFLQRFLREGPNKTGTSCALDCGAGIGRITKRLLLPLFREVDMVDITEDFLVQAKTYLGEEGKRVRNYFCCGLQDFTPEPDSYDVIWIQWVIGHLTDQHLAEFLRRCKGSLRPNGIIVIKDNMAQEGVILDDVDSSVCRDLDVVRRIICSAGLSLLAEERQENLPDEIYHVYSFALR
GALK inh = inhibitors of human galactokinase (GALK); P51570; recombinant GALK, Kinase-Glo ATP luminescence, 1 h; Potency, µM (doses to about 57.5 µM), hits mostly inhibitors; 44,000 tested, under 10 active
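Human GALK (5 nM) was incubated with 35 uM ATP and 100 uM galactose in 20 mM HEPES pH 8.0 with MgCl2, NaCl, DTT and BSA for 1 h at room temperature. Remaining ATP was measured by Kinase-Glo Plus luminescence.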
HTT prom inh = inhibitors of huntingtin promoter activity. HEK293 HTT promoter firefly luciferase reporter, 24 h. Potency, µM (highest dose often 57.5 µM), actives largely listed as inhibitors. 48,000 compounds, 0.93% hits. AID 1508623; also: nearly all actives have a fitted effect of over 50% in size
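Firefly luciferase readout (Dual-Glo, 10 min RT) after 24 h, 37 °C compound exposure (final up to 57.5 uM) of HEK293 reporter cells cultured 24 h beforehand; PTC124 at 50 uM final as control inhibitor; activity scaled vehicle 0%, zero RLU -100%.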
Numbers stand for hits; . = inactive; ? = inconclusive; / = not tested or not shown; ! = a repeat was not active. Calls follow the shape of the dose curve; as a rule, active = well fitted curve in the direction sought with a large enough effect; inconclusive = small, poorly fitted or top-dose-only effect, or another doubt; inactive = no such curve, though single readings can be large; an effect the other way counts as inactive or inconclusive.

SMILES	B2AR arrestin ag	HTT-AS promoter	TSG101-PTAP inh	NTMT1 inh	GALK inh	HTT prom inh
Cc1c(C)n(Cc2ccccc2)c2ccc(C(=O)NCCc3ccccc3Cl)cc12	.	.	.	.	.	.
O=C(NCCN1CCN(c2cccc(Cl)c2)CC1)Nc1ccccc1C(F)(F)F	.	.	.	.	.	.
Cc1ccc(OCCn2c(CCNC(=O)/C=C/c3ccccc3)nc3ccccc32)cc1	/	/	/	.	/	/
Cc1ccc(-c2cc(C(=O)Nc3ccc(-c4noc(=O)[nH]4)cc3)c3ccccc3n2)cc1C	/	/	/	44.7µM	/	/
Cc1cc(-c2cc(O)ccc2Cl)cc2nnc(Nc3ccc(OCCN4CCCC4)cc3)nc12	/	/	/	20µM	/	/
COc1ccc(Cl)cc1NC(=O)Nc1cc(C)nc2ccccc12	/	/	/	.	/	/
O=C(Nc1ccc(F)nc1)Nc1nnc(-c2ccncc2)s1	/	/	/	.	/	/
Cc1nc(NC(=O)N2CCC[C@@H]2C(N)=O)sc1-c1ccnc(C(C)(C)C(F)(F)F)c1	/	.	/	30µM	/	.
O=C1c2ccccc2C(=O)C1(c1ccccc1)N1CCN(c2cccc(C(F)(F)F)c2)CC1	?	.	.	.	.	?
Cc1ccc(S(=O)(=O)Nc2cc(Cl)cc(C(=O)Nc3nc(-c4ccccc4)cs3)c2)cc1	/	/	/	.	/	/
Cc1ccc(OCCn2c(CCNC(=O)Cc3cc(F)ccc3F)nc3ccccc32)cc1	/	/	/	.	/	/
CCCCCCCCCCCCCC[N+](C)(C)C	/	.	/	?	/	?
O=C(c1cc2ccc3cccnc3c2[nH]1)N1CCCCC1	.	?	.	39.8µM	.	.
Cc1ccc(Cc2c(C)nc3c(-c4ccccc4)c(C)[nH]n3c2=O)cc1	.	.	.	.	.	?
Cc1ccc(C(=O)Nc2noc3ccccc23)cc1	/	/	/	25µM	/	/
Cc1ccc(CNC(=O)C(=O)NCC(c2cccnc2)N2CCN(c3ccccc3F)CC2)cc1 (stereo not given)	.	.	.	.	.	14.1µM
CC(=O)Nc1cc(-c2nc3ccccc3s2)ccc1C	.	6.3µM	.	.	.	.
CCCc1ncc(C[n+]2ccccc2C)c(N)n1	/	.	/	35µM	/	.
COc1cc(-c2nc(Nc3ccc(F)c(F)c3)c3ccccc3n2)cc(OC)n1	/	/	/	.	/	/
CCc1ccc2nc(Nc3cc(Cc4ccccc4)nc(NC4CCC(O)CC4)n3)sc2c1 (stereo not given)	/	/	/	.	/	/
CCCCCCCCCCCCCC[N+](C)(C)Cc1ccccc1	/	.	/	50µM	/	?
CN1CCC[C@@H]1c1cccnc1	/	.	/	16µM	/	.
FC(F)(F)c1ccc(CSc2nc3ncc(Br)cc3[nH]2)cc1	/	/	/	.	/	/
Nc1ncnc2c1ncn2[C@@H]1O[C@H](CO)[C@@H](O)[C@@H]1O	/	.	/	.	/	.
Cc1ccc(OCCn2c(CCNC(=O)c3ccco3)nc3ccccc32)cc1	/	/	/	.	/	/
SMILES	B2AR arrestin ag	HTT-AS promoter	TSG101-PTAP inh	NTMT1 inh	GALK inh	HTT prom inh
C#C[C@]1(O)CC[C@H]2[C@@H]3[C@H](C)CC4=C(CCC(=O)C4)[C@H]3CC[C@@]21C	/	.	/	25µM!	/	.
CCC(C)C(N)C1=NC(C(=O)N[C@@H](CC(C)C)C(=O)N[C@H](CCC(=O)O)C(=O)N[C@H](C(=O)N[C@H]2CCCCNC(=O)[C@H](CC(N)=O)NC(=O)[C@@H](CC(=O)O)NC(=O)[C@H](Cc3cnc[nH]3)NC(=O)[C@@H](Cc3ccccc3)NC(=O)[C@H]([C@@H](C)CC)NC(=O)[C@@H](CCCN)NC2=O)[C@@H](C)CC)CS1 (stereo not given in full)	/	/	/	7.9µM!	/	/
Nc1ncnc2c1c(I)cn2C1OC(CO)C(O)C1O (stereo not given)	/	/	/	1.41µM	/	/
CC(=O)Nc1sc2cnccc2c1-c1nc2ccccc2s1	/	/	/	.	/	/
Cc1ccc(NC(=O)c2cccn2-c2nnc(N3CCCCC3)s2)cc1Cl	.	.	.	79µM	.	.
Cc1cccc(C=NNc2cc(N3CCOCC3)nc(OCCc3ccccn3)n2)c1	/	.	/	22µM	/	?
CO[C@@]1(NC(=O)CSCC#N)C(=O)N2C(C(=O)O)=C(CSc3nnnn3C)CS[C@@H]21	/	.	/	14µM	/	.
Cc1ccc(NS(=O)(=O)c2cccc(C#N)c2)c2[nH]cc(C#N)c12	/	/	/	.	/	/
O=C1CCCC2=C1C(c1cccc(C(F)(F)F)c1)N=C(Nc1nc3ccccc3o1)N2 (stereo not given)	/	/	/	.	/	/
CCOc1ccc(-c2cc(CCCC(=O)NCCc3cc(OC)c(OC)c(OC)c3)no2)cc1	.	.	.	.	.	15.8µM
O=C(Nc1ccc(N2CCOCC2)c(C(=O)O)c1)c1ccc(Br)cc1	.	.	.	89µM	.	.
CCOc1ccc(CCNC(=O)CCc2c(C)nc3c(-c4ccccc4)c(C)nn3c2C)cc1OCC	?	.	.	.	.	.
CCN1CCN(c2ccc(NS(=O)(=O)c3c(C)nc4sccn4c3=O)cc2Cl)CC1	.	.	.	.	.	16µM
Cc1cccc(N2CCN(C(=O)C3CCCN(S(=O)(=O)c4ccc5c(c4)oc(=O)n5C)C3)CC2)c1C (stereo not given)	.	.	.	.	.	5µM
Cc1ccc(-c2cc(C(=O)NCc3ccc(S(C)(=O)=O)cc3)c3ccccc3n2)cc1C	/	/	/	50.1µM	/	/
COc1cc2c(Oc3ccc4[nH]c(C)cc4c3F)ncnc2cc1OCCCN1CCCC1	/	.	/	45µM!	/	?
Cc1cc(N[S+](=O)([O-])c2ccc(NC(=O)Cc3ccccc3Cl)cc2)no1	/	/	/	.	/	/
FC(F)(F)c1cccc(Nc2nc3nonc3nc2Nc2ccc(Cl)cc2)c1	.	.	.	.	.	0.355µM
CCc1ccc(NC(=O)c2ccc(CNS(=O)(=O)c3ccc4c(c3)C(C)(C)C(=O)N4C)cc2)cc1	.	.	.	?	.	?
Cc1ccc(Cl)cc1N1CCN(CCNC(=O)Nc2ccccc2Cl)CC1	.	.	.	89µM	.	?
CCc1ccc(N(CC(C)C)S(=O)(=O)c2ccc(OCC3CCOCC3)c(CO)c2)cc1	/	/	/	.	/	/
COc1cc2c(Nc3ccc(Br)cc3F)ncnc2cc1OCC1CCN(C)CC1	/	.	/	35µM!	/	.
Cc1c(C)n(Cc2ccccc2)c2ccc(C(=O)NCc3ccc(OC(C)C)cc3)cc12	.	.	.	.	.	.
CC(C)NCC(O)c1ccc(O)c(O)c1 (stereo not given)	/	.	/	?	/	.
CCOC(=O)C1CCN(c2ccc(NCc3ccc(-c4ccc(C#N)cc4)o3)cc2)CC1	/	/	/	.	/	/
Cc1cc(N2CCOCC2)cc2[nH]c(-c3c(NCC(O)c4cccc(Cl)c4)cc[nH]c3=O)nc12 (stereo not given)	/	/	/	.	/	/
Cc1ccc(-c2cc(C(=O)NCc3ccc(S(N)(=O)=O)cc3)c3ccccc3n2)cc1C	/	/	/	.	/	/
COc1ccccc1Oc1c(NS(=O)(=O)c2ccc(C)cn2)nc(-c2ccncc2)nc1OC	/	/	/	.	/	/
CN(C)/C(N)=N/C(=N)N	/	/	/	.	/	/
CCOC(=O)c1oc2c(c1C)-c1nn(Cc3ccc(Cl)cc3)cc1CC2	.	.	.	.	.	?
